From PubChem
Compounds with a hit are over-represented: about 21% of the library has one in this group of screens.
RORg inh: inhibitors of mouse ROR gamma transcriptional activity; P51450; Drosophila S2 Gal4-RORgamma UAS-luciferase reporter, 20 h; Potency, µM (top dose mostly 53.6 µM), most hits filed as inhibitors; 5.4% of 310,000 active; note: nearly all actives have a fitted effect of over 60% in size
Target sequence (P51450 whole entry, looked up, the tested form may be a part): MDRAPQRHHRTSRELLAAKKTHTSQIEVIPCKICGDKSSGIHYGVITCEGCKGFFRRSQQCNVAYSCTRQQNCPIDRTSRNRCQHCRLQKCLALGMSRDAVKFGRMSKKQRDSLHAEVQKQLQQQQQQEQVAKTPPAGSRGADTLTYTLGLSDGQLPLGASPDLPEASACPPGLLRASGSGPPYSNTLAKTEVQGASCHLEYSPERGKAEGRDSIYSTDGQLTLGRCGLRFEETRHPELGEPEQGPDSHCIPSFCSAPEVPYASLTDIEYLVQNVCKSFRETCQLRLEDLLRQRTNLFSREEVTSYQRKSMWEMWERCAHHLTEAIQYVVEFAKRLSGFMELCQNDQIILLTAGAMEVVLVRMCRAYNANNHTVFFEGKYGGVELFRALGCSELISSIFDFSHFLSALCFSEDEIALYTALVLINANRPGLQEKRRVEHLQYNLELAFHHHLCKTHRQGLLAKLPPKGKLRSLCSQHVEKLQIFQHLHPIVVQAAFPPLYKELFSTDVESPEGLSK
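Drosophila S2 cells stably expressing Gal4-DBD/mouse RORγ fusion under metallothionein promoter plus UAS-luciferase; compound 1 h, then 700 uM CuSO4 induction for 20 h at ambient temperature; inhibition read as reduced luminescence.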
ELG1 repair inh: inhibitors of ELG1-dependent DNA repair in HEK293T cells; AID 504467; HEK293T ELG1-luciferase reporter, luminescence, 16 h; DNA damage induced by 5-fluorouridine; 2.3% of 330,000 active; Potency, µM (series often up to 46.1 µM), hits mostly inhibitors; note: nearly all actives have a fitted effect of over 55% in size
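Luminescence from the luciferase reporter, measured 30 min after ONE-Glo reagent at room temperature, was the read-out. Beforehand, 2,000 cells per well were exposed for 16 hr at 37 °C to 5-fluorouridine together with compound or vehicle.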
TDP1 cell noCPT: qHTS for Inhibitors of human tyrosyl-DNA phosphodiesterase 1 (TDP1): qHTS in cells in absence of CPT. DT40 Tdp1-/- hTDP1 cells, no CPT, ATP luminescence, 48 h. Potency, µM (top dose mostly 46.2 µM), usual class: inhibitors. 15% of 420,000 active; note: nearly all actives have a fitted effect of over 55% in size
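Luminescent ATP content (CellTiter-Glo) served as the growth readout. Knockout chicken DT40 cells expressing human TDP1 were exposed to compounds without camptothecin for a minimum 48 hr at 37 °C.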
VP16 counter: counter-screen for ROR gamma inhibitors: Gal4-VP16 reporter; 3.5% of 310,000 active; Drosophila S2 Gal4-VP16 UAS-luciferase, luminescence, 20 h; Potency, µM (top dose mostly 53.6 µM), hits mostly inhibitors; AID 2546;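 note: Gal4-VP16 expression switched on by copper sulfate through the metallothionein promoter; nearly all actives have a fitted effect of over 50% in size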
TDP1 cell CPT: growth inhibition of DT40 Tdp1-/-;hTDP1 cells with camptothecin (screen for TDP1 inhibitors); chicken DT40 Tdp1-/-;hTDP1 cells + 20 nM CPT, ATP luminescence, 48 h; 12% of 420,000 active; AID 686979; Potency, µM (highest dose often 46.2 µM), actives largely listed as inhibitors; note: nearly all actives have a fitted effect of over 55% in size
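Cell growth measured by CellTiter-Glo luminescence after a minimum 48 h, 37 C compound exposure with 20 nM CPT in Tdp1-knockout DT40 cells stably expressing hTDP1, seeded 400/well; qHTS titration format.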
IL-1B inflam inh: inflammasome signaling inhibition, IL-1 beta readout; 4.7% of 360,000 active; activity change, % at 57.5 µM; AID 743279; THP-1 LPS/ATP IL-1B secretion, AlphaLISA, 16 h; hits give low values; in the data active = activity change below about -50%; inconclusive = mostly about -30% to -49%
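Secreted IL-1B measured by AlphaLISA bead assay after 16 h compound exposure of THP-1 cells; compounds (final up to 57.5 uM) added 1 h before LPS (250 ng/mL) and ATP (1.25 mM) stimulation; lower signal means less secretion.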
A number is an active result; n = inactive; u = inconclusive; x = not tested or not shown; ! = not active in a repeat; [ ] = remark or other dose. Unless noted, calls come from the whole dose curve; as a rule, active = well fitted curve in the direction sought with a large enough effect; inconclusive = small, poorly fitted or top-dose-only effect, or another doubt; inactive = no such curve, though single readings can be large; an effect the other way counts as inactive or inconclusive.

SMILES	RORg inh	ELG1 repair inh	TDP1 cell noCPT	VP16 counter	TDP1 cell CPT	IL-1B inflam inh
C[C@H](NC(=O)c1nc[nH]c1C(=O)NC1CCN(C(=O)OC(C)(C)C)CC1)C(=O)OC(C)(C)C	u	n	u	11µM	18µM	n
O=C(NCC1CCCO1)c1ccc(S(=O)(=O)N2CCC(c3nc4ccc(Cl)cc4[nH]3)CC2)cc1 (stereo not drawn)	u	13µM	23µM	n	26µM	n
CCCn1cnnc1CNC(=O)[C@H]1O[C@@H](n2ccc(=O)[nH]c2=O)[C@H](O)[C@@H]1O	x	x	n	x	n	n
O=C(C(=O)N1CCN(c2ccccc2)CC1)c1ccncc1	x	x	n	x	n	n
COc1ccc(Cl)cc1NC(=O)CNc1ccccc1CN(C)C1CCCCC1	n	n	u	n	u	-214.3
CCCNC(=O)c1c(NC(=O)c2ccccc2)sc2c1CCC(C(C)(C)C)C2 (stereo not drawn)	x	x	n	x	n	x
O=C(NCc1ccco1)C1CC(c2cc(C(F)(F)F)cc(C(F)(F)F)c2)=NO1 (stereo not drawn)	n	n	2.3µM	n	2.6µM	n
CC1CCCCC12NC(=O)N(CC(=O)c1ccc3c(c1)OCO3)C2=O (stereo not drawn)	x	n	n	x	n	n
CC(=O)Nc1ccc(NC2=CC(=O)c3ccccc3C2=O)cc1	n	u	n	u	n	n
COc1ccc(OC)c(NC(=O)c2cccc3c2C(=O)N(C2CCCCC2)C3)c1	n	u	16µM!	n	u	n
O=C(C1CCCCC1)N1CCN(c2nc(-c3ccc(F)cc3)cs2)CC1	n	21µM	u	n	u	n
Cc1ccc(C(=O)OCC(=O)NNC(=O)COc2ccc(Cl)cc2)c(O)c1	x	n	n	x	n	n
CC(C)(C)C1=C(C#N)C(c2ccncc2)C(C#N)=C(N)O1 (stereo not drawn)	n	n	29.1µM	u	18.4µM	n
COC(=O)C1=C[C@@H](C(=O)OC)[C@H]2C3=C(C(=O)[C@@]2(C)NC(=O)c2ccccc2)[C@H](C)C(C(=O)OC)=C(C(=O)OC)[C@@H]3C1	n	x	x	n	x	x
COc1ccc(NC(=O)c2cc3ccccc3cc2OC)cc1OC	n	n	18.4µM	n	u	n
COc1ccc(-c2nc(-n3c(C)c(C(C)=O)c(C(C)=O)c3C)sc2C)cc1	n	n	23µM	n	21µM	n
O=C(Nc1ccc(Cl)cc1Cl)c1ccc2c(c1)OCCO2	x	u	n	x	n	n
O=C(COC(=O)c1c2c(nc3ccccc13)/C(=C\c1cccs1)CCC2)Nc1ccccc1	u	15µM	9.2µM	u	21µM	-55
CCc1cc2c(CN3CCN(CCO)CC3)cc(=O)oc2cc1O	n[0.365 µM]	n	n	x	n	n
c1ccc2c(c1)CCc1c-2nc2ccccc2c1N1CCOCC1	n	n	u	n	11.6µM	n
Cc1ccc2nc(SCCC#N)nc(C)c2c1	n	n	n	n	n	n
COc1ccc(OC)c(NC(=O)c2c(NC(=O)CCC(=O)O)sc3c2CCCCC3)c1	n	n	u	n	u	n
CC1(C)CC(=O)C=C(c2ccc(COC(=O)/C=C/c3ccccc3)cc2)C1=O	x	x	21µM	x	u	n
Cc1ccc(C(O)c2ncc(-c3cccc(C(F)(F)F)c3)[nH]2)cc1 (stereo not drawn)	x	x	18µM	x	u	n
COc1ccc(-c2cc3ccc(O)c(CN4CCCCC4C)c3oc2=O)cc1OC (stereo not drawn)	x	x	n	x	u	x
SMILES	RORg inh	ELG1 repair inh	TDP1 cell noCPT	VP16 counter	TDP1 cell CPT	IL-1B inflam inh
O=C1OCC/C1=C1/NCCNC1=O	x	x	u	x	n	n
CC(=O)N(Cc1cccnc1)c1cccc(-c2nc3ccccc3s2)c1	n	u	u	u	u	-62
CCn1c(=O)c(C(=O)NNC(=O)c2cccc(Cl)c2)c(O)c2ccccc21	u	n	u	u	23µM	n
Cc1cc(Br)c2nc(-c3ccccc3)c(Cc3cccc(Cl)c3)n2c1	x	x	u	x	u	n
CC(=O)N1CCc2cc(S(=O)(=O)NC(Cc3ccccc3)C(=O)NCc3ccccc3Cl)ccc21 (stereo not drawn)	x	x	n	x	n	x
CCc1cccc(OCC(O)Cn2c(N3CCCCC3)nc3c2c(=O)[nH]c(=O)n3C)c1 (stereo not drawn)	u	u	7.31µM	n	8.2µM	u
CC(Oc1ccc(Cl)cc1)C(=O)Nc1ccc(S(=O)(=O)N2CCOCC2)cc1 (stereo not drawn)	n	n	u	n	u	n
Brc1cccc(CNCCCN2CCOCC2)c1	n	n	u	n	23.1µM	n
COc1ccc([C@H]2CC(=O)C[C@@H](CCn3cc(-c4ccncc4)nn3)O2)cc1	x	x	u	x	n	n
Cn1cccc1/C=N/NC(=O)c1sc2cc(Cl)ccc2c1Cl	0.71µM	n	x	0.56µM	x	x
O=C(CSc1nc2ccccc2o1)N1CCOCC1	n	u	n	n	n	n
O=Cc1cc2ccccc2nc1SCc1ccc(Cl)cc1	u	u	1µM	n	1µM	n
COc1ccc(C(=O)N/C(=C\c2cn(S(=O)(=O)N(C)C)c3ccccc23)C(=O)N2CCN(C)CC2)cc1	n	n	n	n	n	n
CC(OC(=O)CNC(=O)c1ccc(Cl)cc1)C(=O)NC1CCCCC1C (stereo not drawn)	x	n	n	x	n	n
COc1ccc(CNS(=O)(=O)c2ccc3c(c2)NC(=O)C(C)S3)cc1 (stereo not drawn)	n	u	u	n	u	n
O=C(Nc1ccc(N2CCCCC2)cc1)C1CCCN1S(=O)(=O)c1ccc(F)cc1 (stereo not drawn)	x	n	u	x	u	n
COc1ccccc1OCCC(=O)NCc1ccc2c(c1)OCO2	n	n	u	n	u	n
CCN1C(=O)C(NC(C)=O)c2cc(Br)ccc21 (stereo not drawn)	n	n	u	n	n	n
CC(=O)c1ccc(NC(=O)Nc2cccc(Cl)c2)cc1	u	u	u	n	21µM	-96
S=C(NCCc1ccccc1)Nc1ccc(Cl)cc1	6.3µM	u	4.6µM	u	21µM	n
COc1ccc(/C=C/C(=O)c2c(C)nc3ccccn23)cc1	n	u	n	n	n	n
CCOc1cccc(CN2CCC(n3cc(C(=O)N4CCCCC4)nn3)CC2)c1O	x	x	n	x	n[9.04 µM]	x
CSc1ccccc1OCc1cc(C(=O)N2CCc3[nH]cnc3C2c2ccccn2)no1 (stereo not drawn)	n	n	2.9µM	n	n	n
COc1cc(C=NO)nc(-c2ccccn2)c1	x	x	1.2µM	x	1.3µM	n
